# In PubChem BioAssay (EPA / NIEHS):
# Records with an inconclusive call do not appear. Active and inactive are the calls of the source. How the source made its calls, unless noted: active means hit-call score of the fitted dose curve at least 0.9, where 1 is the maximum; inactive means score below 0.9.
# How the values were obtained:
# [1] = biological target: Nuclear respiratory factor 1 (Homo sapiens) (UniProt Q16656); test: ATG_NRF1_CIS: Attagene CIS-FACTORIAL HepG2 Assay for human Nuclear Respiratory Factor 1 (NRF1) Orphan Gene (AID 2282987); settings: HepG2 NRF1 cis-element reporter, Attagene multiplex; actives raise or lower the signal
# Sequence of Nuclear respiratory factor 1 (Homo sapiens) (Q16656 whole entry, looked up): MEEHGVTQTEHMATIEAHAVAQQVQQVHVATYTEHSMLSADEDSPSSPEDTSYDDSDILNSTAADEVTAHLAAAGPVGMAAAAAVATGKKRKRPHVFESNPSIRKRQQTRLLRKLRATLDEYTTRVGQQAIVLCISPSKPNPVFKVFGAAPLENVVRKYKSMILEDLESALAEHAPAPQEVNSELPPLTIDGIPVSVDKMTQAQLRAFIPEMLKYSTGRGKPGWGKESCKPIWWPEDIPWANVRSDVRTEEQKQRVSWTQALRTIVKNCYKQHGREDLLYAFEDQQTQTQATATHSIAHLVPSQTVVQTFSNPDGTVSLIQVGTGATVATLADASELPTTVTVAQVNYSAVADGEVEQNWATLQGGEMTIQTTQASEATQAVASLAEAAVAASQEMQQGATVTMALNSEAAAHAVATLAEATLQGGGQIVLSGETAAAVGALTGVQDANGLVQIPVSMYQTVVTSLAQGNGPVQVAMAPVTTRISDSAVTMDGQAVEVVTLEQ
# Method in brief: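 HepG2 cells transiently transfected with multiple reporter transcription units under cis-regulatory promoter control, so endogenous transcription-factor activity is read. After 24 h compound exposure, reporter mRNA quantified by RT-PCR, fluorescent labelling, HpaI digestion and capillary electrophoresis; bidirectional fitting versus DMSO.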
# [2] = ATG_NFI_CIS: Attagene CIS-FACTORIAL HepG2 Assay for human Nuclear Factor I (NFI) (AID 2282989); settings: HepG2 cis-regulatory reporter, NFI response element transcription; actives raise or lower the signal
# Method in brief: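 HepG2 cells transiently transfected with cis-element-driven multiplexed reporter transcription units, dosed for 24 h. Reporter mRNA quantified by RT-PCR, fluorescent labelling, HpaI digestion and capillary electrophoresis; bidirectional fit versus DMSO baseline.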
# [3] = ATG_NRF2_ARE_CIS: Attagene CIS-FACTORIAL HepG2 Assay for human Nuclear Factor Erythroid 2 Related Factor 2 (NFR2) response to Antioxidant Response Elements (ARE) (AID 2282992); settings: HepG2 Attagene ARE/NRF2 reporter, transcription factor activity; actives raise or lower the signal;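 on AC50: reporter mRNA level measured by RT-PCR and capillary electrophoresis fluorescence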
# Method in brief: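 Transient MRTU transfection of HepG2; 24 h compound exposure; TriZol RNA, RT with oligo(dT), PCR, 6-FAM primer extension, HpaI cut, CE. Bidirectional fit vs DMSO.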
# [4] = ATG_Oct_MLP_CIS: Attagene CIS-FACTORIAL HepG2 Assay for human Octamer-Binding Transcription Factor (Oct) (AID 2282993); settings: HepG2 Attagene cis-factorial Oct reporter, mRNA; actives raise or lower the signal
# Method in brief: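 HepG2 cells transiently transfected with cis-promoter-driven multiplexed reporter transcription units, dosed for 24 h. Reporter mRNA quantified by RT-PCR, fluorescent labelling, HpaI digestion and capillary electrophoresis; bidirectional fits versus DMSO baseline.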
# [5] = biological target: Peroxisome proliferator-activated receptor gamma (Homo sapiens) (UniProt P37231); test: ATG_PPARg_TRANS: Attagene TRANS-FACTORIAL HepG2 Assay for human Peroxisome Proliferator-activated Receptor-gamma (PPARg) (AID 2283007; active means hit-call score of the fitted dose curve at least 0.9, where 1 is the maximum)
# Sequence of Peroxisome proliferator-activated receptor gamma (Homo sapiens) (P37231 whole entry, looked up, the tested form may be a part): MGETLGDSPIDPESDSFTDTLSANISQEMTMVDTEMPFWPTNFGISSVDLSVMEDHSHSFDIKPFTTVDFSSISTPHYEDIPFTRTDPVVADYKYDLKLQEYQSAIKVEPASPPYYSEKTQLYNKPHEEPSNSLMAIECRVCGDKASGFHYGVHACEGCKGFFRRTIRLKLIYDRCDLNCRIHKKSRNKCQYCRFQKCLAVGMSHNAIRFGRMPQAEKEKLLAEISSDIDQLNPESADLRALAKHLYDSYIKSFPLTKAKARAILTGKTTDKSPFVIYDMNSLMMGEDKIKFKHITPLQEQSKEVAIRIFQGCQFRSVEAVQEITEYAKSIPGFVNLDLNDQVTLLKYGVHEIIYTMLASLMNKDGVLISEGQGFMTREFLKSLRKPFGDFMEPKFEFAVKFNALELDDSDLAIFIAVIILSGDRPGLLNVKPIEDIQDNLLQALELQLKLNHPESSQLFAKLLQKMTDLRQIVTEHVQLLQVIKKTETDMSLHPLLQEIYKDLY
# Method in brief: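 HepG2 cells transiently transfected with multiplexed GAL4-UAS reporter units and exogenous chimeric NR-Gal4 proteins; reporter mRNA quantified after 24 h compound exposure by RT-PCR, fluorescent labelling, HpaI digestion and capillary electrophoresis; gain-of-signal fitted versus DMSO baseline.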
# [6] = biological target: Nuclear receptor subfamily 1 group I member 2 (Homo sapiens) (UniProt O75469); test: ATG_PXR_TRANS: Attagene TRANS-FACTORIAL HepG2 Assay for human Pregnane X Receptor (PXR) (AID 2283008; active means hit-call score of the fitted dose curve at least 0.9, where 1 is the maximum)
# Sequence of Nuclear receptor subfamily 1 group I member 2 (Homo sapiens) (O75469 whole entry, looked up, the tested form may be a part): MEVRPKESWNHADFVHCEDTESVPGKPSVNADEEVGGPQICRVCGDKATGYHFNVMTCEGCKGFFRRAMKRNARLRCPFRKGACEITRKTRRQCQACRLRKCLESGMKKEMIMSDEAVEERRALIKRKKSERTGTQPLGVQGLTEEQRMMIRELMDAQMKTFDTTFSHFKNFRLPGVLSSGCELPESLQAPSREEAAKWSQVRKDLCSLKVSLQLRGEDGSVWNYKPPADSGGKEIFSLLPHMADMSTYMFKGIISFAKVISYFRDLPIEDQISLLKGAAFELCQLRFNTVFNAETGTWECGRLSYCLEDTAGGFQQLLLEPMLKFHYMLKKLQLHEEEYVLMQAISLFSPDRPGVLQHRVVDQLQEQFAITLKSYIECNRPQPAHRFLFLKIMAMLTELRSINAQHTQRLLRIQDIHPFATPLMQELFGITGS
# Method in brief: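 Read-out is fluorescence of labelled reporter cDNA fragments separated by capillary electrophoresis after RT-PCR and HpaI digestion. Source: HepG2 cells carrying PXR-GAL4/UAS reporter constructs, treated 24 h; activity fitted upward relative to DMSO.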
# [7] = ATG_NF_kB_CIS: Attagene CIS-FACTORIAL HepG2 Assay for human Nuclear Factor Kappa B (NF-kB) (AID 2282991); settings: HepG2 Attagene cis-factorial NF-kB reporter mRNA; actives raise or lower the signal
# Method in brief: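 HepG2 cells transiently transfected with multiplexed cis-element reporter units measuring endogenous transcription factor activity; reporter mRNA read 24 h after dosing by RT-PCR, fluorescent labelling, HpaI digestion and capillary electrophoresis. Bidirectional fit against DMSO baseline.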
# [8] = biological target: human Peroxisome Proliferator-activated Receptor alpha (PPARa), PPARA (gene 5465) (UniProt Q07869); test: ATG_PPARa_TRANS: Attagene TRANS-FACTORIAL HepG2 Assay for human Peroxisome Proliferator-activated Receptor alpha (PPARa) (AID 2283001; active means hit-call score of the fitted dose curve at least 0.9, where 1 is the maximum)
# Sequence of human Peroxisome Proliferator-activated Receptor alpha (PPARa), PPARA (gene 5465) (Q07869 whole entry, looked up, the tested form may be a part): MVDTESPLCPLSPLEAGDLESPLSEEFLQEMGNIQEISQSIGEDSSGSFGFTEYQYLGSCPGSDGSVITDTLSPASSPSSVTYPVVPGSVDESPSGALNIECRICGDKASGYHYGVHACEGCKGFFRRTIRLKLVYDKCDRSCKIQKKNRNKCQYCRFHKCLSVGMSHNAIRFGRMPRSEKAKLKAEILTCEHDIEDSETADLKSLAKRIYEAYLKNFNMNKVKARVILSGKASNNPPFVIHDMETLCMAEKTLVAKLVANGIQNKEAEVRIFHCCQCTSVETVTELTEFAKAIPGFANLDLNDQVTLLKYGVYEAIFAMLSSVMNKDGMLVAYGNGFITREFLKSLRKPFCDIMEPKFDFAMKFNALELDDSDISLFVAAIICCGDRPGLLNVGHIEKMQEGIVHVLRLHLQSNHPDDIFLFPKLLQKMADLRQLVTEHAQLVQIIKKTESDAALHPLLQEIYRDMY
# Method in brief: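 Gain-of-signal endpoint: reporter mRNA induction relative to DMSO, detected by fluorescent RT-PCR and capillary electrophoresis. HepG2 cells transiently carried GAL4-UAS-driven reporter units plus NR-Gal4 fusion; exposure lasted 24 h.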
# [9] = biological target: Cellular tumor antigen p53 (Homo sapiens) (UniProt P04637); test: ATG_p53_CIS: Attagene CIS-FACTORIAL HepG2 Assay for human p53 Transcription Factor (AID 2282994); settings: HepG2 p53 cis-element reporter, Attagene mRNA; actives raise or lower the signal
# Sequence of Cellular tumor antigen p53 (Homo sapiens) (P04637 whole entry, looked up): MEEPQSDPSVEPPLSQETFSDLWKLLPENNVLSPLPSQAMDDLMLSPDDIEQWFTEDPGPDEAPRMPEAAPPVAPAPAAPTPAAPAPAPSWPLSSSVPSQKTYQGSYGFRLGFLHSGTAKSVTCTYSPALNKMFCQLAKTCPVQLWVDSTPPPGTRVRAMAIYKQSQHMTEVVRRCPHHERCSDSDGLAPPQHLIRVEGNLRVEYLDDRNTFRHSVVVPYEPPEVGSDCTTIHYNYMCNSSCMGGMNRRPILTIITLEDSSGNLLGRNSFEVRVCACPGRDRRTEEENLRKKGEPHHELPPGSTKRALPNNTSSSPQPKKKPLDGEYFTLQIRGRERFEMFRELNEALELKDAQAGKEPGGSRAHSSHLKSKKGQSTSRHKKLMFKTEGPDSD
# Method in brief: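 HepG2, transient MRTU transfection (cis promoter elements, endogenous TFs); 24 h dosing; RNA isolation, RT-PCR, 6-FAM primer extension, HpaI digest, CE fluorescence; bidirectional fit vs DMSO.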
# [10] = biological target: human Peroxisome Proliferator-activated Receptor delta (PPARd), PPARD (gene 5467) (UniProt Q03181); test: ATG_PPARd_TRANS: Attagene TRANS-FACTORIAL HepG2 Assay for human Peroxisome Proliferator-activated Receptor delta (PPARd) (AID 2283002; active means hit-call score of the fitted dose curve at least 0.9, where 1 is the maximum)
# Sequence of human Peroxisome Proliferator-activated Receptor delta (PPARd), PPARD (gene 5467) (Q03181 whole entry, looked up, the tested form may be a part): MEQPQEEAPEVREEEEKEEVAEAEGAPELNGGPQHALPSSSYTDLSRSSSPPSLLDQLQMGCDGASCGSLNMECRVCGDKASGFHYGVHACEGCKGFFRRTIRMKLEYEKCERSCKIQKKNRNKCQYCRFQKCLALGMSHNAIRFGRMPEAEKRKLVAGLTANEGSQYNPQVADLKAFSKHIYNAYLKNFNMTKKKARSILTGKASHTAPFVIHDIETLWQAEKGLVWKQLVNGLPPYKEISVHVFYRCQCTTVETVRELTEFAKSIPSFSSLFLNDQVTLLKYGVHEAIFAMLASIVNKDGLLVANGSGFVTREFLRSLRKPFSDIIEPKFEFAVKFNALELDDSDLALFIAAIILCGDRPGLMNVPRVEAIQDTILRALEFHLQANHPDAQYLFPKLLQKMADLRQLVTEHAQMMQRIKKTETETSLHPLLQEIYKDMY
# Method in brief: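 HepG2 cells transiently transfected with multiplexed GAL4-UAS reporter units and exogenous chimeric NR-Gal4 proteins; 24 h compound exposure. Reporter mRNA measured by RT-PCR, 6-FAM labelling, HpaI digestion and capillary electrophoresis; gain of signal versus DMSO.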
# [11] = BSK_3C_TissueFactor: BioMAP Diversity Plus: 3C Assay for Tissue Factor Biomarker Activity (AID 2282997); settings: BioMAP 3C HUVEC, tissue factor biomarker readout; actives raise or lower the signal
# Method in brief: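 Values derive from bidirectional curve fitting against DMSO of Tissue Factor ELISA signals, taken 24 h after dosing primary human umbilical vein endothelial cells.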
# [12] = BSK_3C_uPAR: BioMAP Diversity Plus: 3C Assay for Urokinase-type plasminogen activator receptor (uPAR) Biomarker Activity (AID 2282998); settings: BioMAP 3C HUVEC, uPAR biomarker ELISA; actives raise or lower the signal
# Method in brief: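 Human umbilical vein endothelial primary cells were exposed to test chemical for 24 h. Cell-surface uPAR was then quantified by ELISA, and responses were fitted bidirectionally against DMSO as negative control and baseline.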
# [13] = BSK_3C_VCAM1: BioMAP Diversity Plus: 3C Assay for Vascular cell adhesion molecule 1 (VCAM1) Biomarker Activity (AID 2282999); settings: BioMAP 3C HUVEC, VCAM1 ELISA, cytokine-stimulated; actives raise or lower the signal
# Method in brief: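 Human umbilical vein endothelial cells were dosed with compound for 24 h, after which cell-surface VCAM-1 was quantified by ELISA. Bidirectional curve fitting used DMSO as negative control and activity baseline.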
# [14] = BSK_4H_Eotaxin3: BioMAP Diversity Plus: 4H Assay for Eotaxin 3 Biomarker Activity (AID 2283000); settings: primary human endothelial cells (HUVEC); actives raise or lower the signal;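 on outcome: CCL26 protein level quantified by ELISA in parallel with SRB cytotoxicity check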
# Method in brief: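 Endothelial primary cells (human umbilical vein) exposed to compound for 24 h. ELISA detection of Eotaxin-3.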
# [15] = biological target: human Retinoic Acid Receptor beta (RARb), RARB (gene 5915) (UniProt P10826); test: ATG_RARb_TRANS: Attagene TRANS-FACTORIAL HepG2 Assay for human Retinoic Acid Receptor beta (AID 2283004; active means hit-call score of the fitted dose curve at least 0.9, where 1 is the maximum)
# Sequence of human Retinoic Acid Receptor beta (RARb), RARB (gene 5915) (P10826 whole entry, looked up, the tested form may be a part): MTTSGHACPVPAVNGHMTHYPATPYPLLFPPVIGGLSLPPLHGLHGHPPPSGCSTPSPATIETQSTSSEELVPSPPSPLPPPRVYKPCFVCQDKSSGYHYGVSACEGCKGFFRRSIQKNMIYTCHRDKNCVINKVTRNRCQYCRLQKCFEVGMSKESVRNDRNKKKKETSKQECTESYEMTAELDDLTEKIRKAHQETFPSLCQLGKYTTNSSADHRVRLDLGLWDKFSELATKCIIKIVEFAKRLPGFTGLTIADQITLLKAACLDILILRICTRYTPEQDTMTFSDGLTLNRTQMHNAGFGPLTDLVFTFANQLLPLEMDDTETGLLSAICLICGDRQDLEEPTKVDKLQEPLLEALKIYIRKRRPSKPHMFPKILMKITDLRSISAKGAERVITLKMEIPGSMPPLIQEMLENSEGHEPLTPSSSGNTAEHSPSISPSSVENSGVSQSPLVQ
# Method in brief: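 HepG2, transient MRTU transfection, NR–Gal4 chimera, 24 h treatment; RT-PCR plus CE fluorescence detection of reporter mRNA; gain of signal vs DMSO.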
# [16] = biological target: Retinoic acid receptor alpha (Homo sapiens) (UniProt P10276); test: ATG_RARa_TRANS: Attagene TRANS-FACTORIAL HepG2 Assay for human Retinoic Acid Receptor alpha (RARa) (AID 2283005; active means hit-call score of the fitted dose curve at least 0.9, where 1 is the maximum)
# Sequence of Retinoic acid receptor alpha (Homo sapiens) (P10276 whole entry, looked up, the tested form may be a part): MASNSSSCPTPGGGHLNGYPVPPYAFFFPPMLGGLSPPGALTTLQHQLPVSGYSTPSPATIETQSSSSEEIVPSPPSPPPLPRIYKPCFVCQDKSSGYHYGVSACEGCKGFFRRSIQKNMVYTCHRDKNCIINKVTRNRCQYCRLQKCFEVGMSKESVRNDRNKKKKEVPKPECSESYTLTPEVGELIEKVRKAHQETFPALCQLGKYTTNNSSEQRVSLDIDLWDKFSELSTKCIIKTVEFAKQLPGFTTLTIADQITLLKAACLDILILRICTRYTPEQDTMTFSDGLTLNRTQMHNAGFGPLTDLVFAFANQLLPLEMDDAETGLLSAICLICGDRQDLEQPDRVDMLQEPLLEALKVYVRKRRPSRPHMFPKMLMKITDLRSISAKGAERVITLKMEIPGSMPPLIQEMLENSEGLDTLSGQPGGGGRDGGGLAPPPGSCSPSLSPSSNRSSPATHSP
# Method in brief: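 HepG2 cells transiently transfected with multiple reporter units expressing chimeric RARα-GAL4 fusion, with GAL4-UAS-driven reporters. After 24 h compound exposure, reporter mRNA induction quantified by RT-PCR and capillary electrophoresis with fluorescent labeling; gain-of-signal fitted relative to DMSO control.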
# [17] = BSK_3C_Proliferation: Cell Proliferation Assessment in the BioMAP Diversity Plus: 3C Assay (AID 2283006); settings: primary human endothelial cells (HUVEC)
# Method in brief: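 Read-out is total protein by SRB absorbance at 560 nm, taken as a proxy for relative cell number. Primary human umbilical vein endothelium cultured below confluence was dosed for 48 h, TCA-fixed and SRB-stained; curves were fitted bidirectionally versus DMSO.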
# [18] = biological target: human Retinoic Acid Receptor gamma (RARg), RARG (gene 5916) (UniProt P13631); test: ATG_RARg_TRANS: Attagene TRANS-FACTORIAL HepG2 Assay for human Retinoic Acid Receptor gamma (RARg) (AID 2283009; active means hit-call score of the fitted dose curve at least 0.9, where 1 is the maximum)
# Sequence of human Retinoic Acid Receptor gamma (RARg), RARG (gene 5916) (P13631 whole entry, looked up): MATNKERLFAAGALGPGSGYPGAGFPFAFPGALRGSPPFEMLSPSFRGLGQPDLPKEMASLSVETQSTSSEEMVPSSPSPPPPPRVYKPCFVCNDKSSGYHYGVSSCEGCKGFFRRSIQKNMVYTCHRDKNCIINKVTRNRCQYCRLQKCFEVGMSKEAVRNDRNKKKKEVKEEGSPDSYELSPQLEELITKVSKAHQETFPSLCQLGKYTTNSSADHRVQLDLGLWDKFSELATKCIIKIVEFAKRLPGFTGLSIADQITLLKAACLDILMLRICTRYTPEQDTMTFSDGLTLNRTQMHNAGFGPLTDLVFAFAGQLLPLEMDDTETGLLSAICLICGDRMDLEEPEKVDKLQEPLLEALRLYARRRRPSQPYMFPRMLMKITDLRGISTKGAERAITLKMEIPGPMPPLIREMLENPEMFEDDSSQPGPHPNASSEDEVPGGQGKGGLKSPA
# Method in brief: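 Transient transfection of HepG2 with multi-reporter constructs, then 24 h chemical treatment. Total RNA isolated, reverse-transcribed, PCR-amplified, fluorescently labelled and resolved by capillary electrophoresis; activity scored as mRNA induction versus DMSO.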
# [19] = read-out: Intercellular Adhesion Molecule 1 (ICAM1), ICAM1 (gene 3383); test: BSK_3C_ICAM1: BioMAP Diversity Plus: 3C Assay for Intercellular Adhesion Molecule 1 (ICAM1) Biomarker Activity (AID 2283003); settings: primary human endothelial cells (HUVEC); actives raise or lower the signal
# Method in brief: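 ICAM-1 levels measured by ELISA after HUVEC cultures in the 3C system had been dosed for 24 h. Gain or loss of signal relative to DMSO was fitted in both directions.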
# [20] = biological target: Myc proto-oncogene protein (Homo sapiens) (UniProt P01106); test: ATG_Myc_CIS: Attagene CIS-FACTORIAL HepG2 Assay for human Myelocytomatosis (Myc) Proto-Oncogene Transcription Factor (AID 2282990); settings: HepG2, Attagene cis-reporter transcription factor activity; actives raise or lower the signal
# Sequence of Myc proto-oncogene protein (Homo sapiens) (P01106 whole entry, looked up): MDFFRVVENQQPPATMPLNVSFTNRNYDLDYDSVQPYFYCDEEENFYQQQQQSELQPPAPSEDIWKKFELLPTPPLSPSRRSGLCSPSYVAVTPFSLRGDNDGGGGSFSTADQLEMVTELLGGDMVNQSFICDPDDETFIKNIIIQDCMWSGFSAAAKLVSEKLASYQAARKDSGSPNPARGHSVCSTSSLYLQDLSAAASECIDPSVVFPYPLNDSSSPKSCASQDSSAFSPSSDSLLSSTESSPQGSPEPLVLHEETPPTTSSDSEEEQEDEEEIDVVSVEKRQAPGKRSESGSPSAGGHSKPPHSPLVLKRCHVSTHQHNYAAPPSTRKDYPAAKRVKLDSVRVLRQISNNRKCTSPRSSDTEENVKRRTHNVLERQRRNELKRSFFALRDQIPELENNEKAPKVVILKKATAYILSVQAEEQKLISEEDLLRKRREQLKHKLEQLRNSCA
# Method in brief: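 HepG2 cells transiently transfected with multiple cis-promoter-driven reporter transcription units, so endogenous TF activity is read. After 24 h compound exposure, reporter mRNA was quantified by RT-PCR, 6-FAM labelling, HpaI digestion and capillary electrophoresis; bidirectional fit versus DMSO.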
smiles,measurement,setting,value
O=C(Oc1ccccc1)c1ccccc1O,outcome,[1],inactive
same,outcome,[2],inactive
same,outcome,[3],inactive
same,outcome,[4],inactive
same,outcome,[5],inactive
same,outcome,[6],inactive
CCCCC(C=O)CC (stereo unspecified),outcome,[1],inactive
same,outcome,[2],inactive
same,outcome,[7],inactive
same,outcome,[3],inactive
same,outcome,[4],inactive
same,outcome,[8],inactive
same,outcome,[5],inactive
same,outcome,[6],inactive
Nc1ncnc2nc[nH]c12,outcome,[1],inactive
same,outcome,[2],inactive
same,outcome,[7],inactive
same,outcome,[3],inactive
same,outcome,[4],inactive
same,outcome,[9],inactive
CC(CC=O)CC(C)(C)C (stereo unspecified),outcome,[1],inactive
same,outcome,[2],inactive
same,outcome,[3],inactive
same,outcome,[4],inactive
same,outcome,[9],inactive
same,outcome,[10],inactive
same,outcome,[5],inactive
same,AC50,[6],7.15 µM (active)
C=CC(C)(CCC=C(C)C)OC(=O)C=Cc1ccccc1 (stereo unspecified),outcome,[1],inactive
same,outcome,[2],inactive
same,outcome,[7],inactive
same,AC50,[3],32.9 µM (active)
same,outcome,[4],inactive
same,outcome,[9],inactive
same,AC50,[5],4.97 µM (active)
same,AC50,[6],2.75 µM (active)
Clc1cc(Cl)c(Cl)c(Cl)c1Cl,outcome,[1],inactive
same,outcome,[2],inactive
same,outcome,[3],inactive
same,outcome,[4],inactive
same,outcome,[9],inactive
same,AC50,[11],3.97 µM (active)
same,outcome,[12],inactive
same,outcome,[13],inactive
same,AC50,[14],31.4 µM (active)
same,outcome,[15],inactive
same,outcome,[16],inactive
same,outcome,[17],inactive
same,AC50,[6],27.6 µM (active)
same,outcome,[18],inactive
C=CC(=O)O[C@H]1C[C@@H]2CC[C@@]1(C)C2(C)C,outcome,[1],inactive
same,outcome,[2],inactive
same,AC50,[7],181 µM (active)
same,AC50,[3],32.1 µM (active)
same,outcome,[4],inactive
same,outcome,[9],inactive
same,outcome,[8],inactive
same,outcome,[10],inactive
same,outcome,[5],inactive
same,AC50,[6],26.6 µM (active)
CCCCCC1=CCCC1=O,outcome,[1],inactive
same,outcome,[2],inactive
same,outcome,[7],inactive
same,AC50,[3],55.8 µM (active)
same,outcome,[4],inactive
same,outcome,[11],inactive
same,outcome,[12],inactive
same,outcome,[13],inactive
same,outcome,[14],inactive
same,outcome,[10],inactive
same,outcome,[19],inactive
same,outcome,[17],inactive
same,AC50,[6],11.4 µM (active)
CC(=O)/C=C/C1C(C)=CCCC1(C)C (stereo unspecified),outcome,[1],inactive
same,outcome,[2],inactive
same,outcome,[20],inactive
same,outcome,[3],inactive
same,outcome,[4],inactive
same,AC50,[6],2.79 µM (active)
CCCc1ccc(O)c(OC)c1,outcome,[1],inactive
same,outcome,[2],inactive
same,AC50,[3],28.8 µM (active)
same,outcome,[4],inactive
same,outcome,[9],inactive
same,outcome,[8],inactive
same,outcome,[6],inactive
same,outcome,[18],inactive
CCC(C)C(=O)OCCc1ccccc1 (stereo unspecified),outcome,[1],inactive
same,outcome,[2],inactive
same,outcome,[7],inactive
same,outcome,[3],inactive
same,outcome,[4],inactive
same,outcome,[9],inactive
same,outcome,[8],inactive
same,outcome,[10],inactive
same,outcome,[6],inactive
